From PubChem BioAssay (Tox21) come the findings set out here.

SMILES strings stand for the structures. Unmarked numbers belong to inactive results. Inconclusive results are not listed. Active and inactive are the calls of the source. Unless noted, calls come from the whole dose curve; as a rule, active = well fitted curve in the direction sought with a large enough effect in the repeat runs; inconclusive = weak or mixed curves; inactive = flat fitted curve, though single readings scatter.

The nature of assay [1]: qHTS assay to test for compound auto fluorescence at 535 nm (green) in HEK293 cells (AID 720680). (In general: Quantitative high-throughput screening tests each substance at several concentrations.)
Assay [2] is described as follows: qHTS assay to test for compound auto fluorescence at 460 nm (blue) in HEK293 cell free culture (AID 720681). Summed up: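 Test compounds were pinned into cell-free culture medium (DMEM with 10% FBS) and fluorescence was read directly at Ex/Em 405/460 nm. Signals were expressed as fluorescence equivalents of triamterene, with DMSO vehicle as control.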
A short description of assay [3]: qHTS assay to test for compound auto fluorescence at 535 nm (green) in HEK293 cell free culture (AID 720682). Summed up:
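Using fluorescein as calibrant, autofluorescence was quantified at 485/535 nm in cell-free DMEM containing 10% FBS after pintool addition of compound or vehicle.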

Assay [4] in a line: qHTS assay to test for compound auto fluorescence at 590 nm (red) in HEK293 cell free culture (AID 720683). The method, boiled down:
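Tox21 10K library compounds were pinned into cell-free DMEM with 10% FBS and fluorescence was read at excitation 540 nm. Activity is expressed as Rose Bengal sodium equivalency.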

A short description of assay [5]: qHTS assay to test for compound auto fluorescence at 590 nm (red) in HepG2 cell free culture (AID 720684). The method, boiled down:
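Ex 540 / Em 590 nm read of compound in cell-free MEM (10% FBS). Rose Bengal sodium reference.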

Assay [6] is described as follows: qHTS assay to test for compound auto fluorescence at 460 nm (blue) in HepG2 cell free culture (AID 720685). Summed up: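 Cell-free plates of MEM plus 10% FBS received 23 nL compound or DMSO vehicle; blue-channel (405/460 nm) intensity scored against triamterene as reference fluorophore.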
A short description of assay [7]: qHTS assay to test for compound auto fluorescence at 535 nm (green) in HepG2 cell free culture (AID 720686).
Assay [8] is described as follows: qHTS assay to test for compound auto fluorescence at 460 nm (blue) in HepG2 cells (AID 720687). The method, boiled down:
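Cells (2,000/well in MEM with 10% FBS) attached overnight at 37 C, then were exposed to compound or DMSO for 1 hr at 37 C, 5% CO2. Fluorescence read at Ex/Em 405/460 nm, expressed as triamterene-equivalent signal.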

For assay [9], the target named is Glucocorticoid receptor (Homo sapiens) (UniProt P04150). As to the kind of experiment: qHTS assay to identify small molecule agonists of the glucocorticoid receptor (GR) signaling pathway (AID 720691; active = well fitted activation curve with a large enough effect in the signal ratio in the repeat runs, not every such curve was filed as active; the % refers to the signal ratio; note: potency is the fitted concentration of half-maximal effect). The conditions noted are these: GR-bla HeLa, beta-lactamase reporter ratio, 18 h; activation: at 62.4 µM (top of the series). The method, boiled down: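 Compounds in DMSO, alongside positive controls, were added to GR-bla HeLa reporter cells and incubated 18 h at 37 C; GRE-driven beta-lactamase was detected by fluorescence after 2 h with FRET substrate at room temperature.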
% is set by controls: 0 for no effect and ±100 for the full control effect.

Glucocorticoid receptor (Homo sapiens), sequence (P04150 whole entry, looked up): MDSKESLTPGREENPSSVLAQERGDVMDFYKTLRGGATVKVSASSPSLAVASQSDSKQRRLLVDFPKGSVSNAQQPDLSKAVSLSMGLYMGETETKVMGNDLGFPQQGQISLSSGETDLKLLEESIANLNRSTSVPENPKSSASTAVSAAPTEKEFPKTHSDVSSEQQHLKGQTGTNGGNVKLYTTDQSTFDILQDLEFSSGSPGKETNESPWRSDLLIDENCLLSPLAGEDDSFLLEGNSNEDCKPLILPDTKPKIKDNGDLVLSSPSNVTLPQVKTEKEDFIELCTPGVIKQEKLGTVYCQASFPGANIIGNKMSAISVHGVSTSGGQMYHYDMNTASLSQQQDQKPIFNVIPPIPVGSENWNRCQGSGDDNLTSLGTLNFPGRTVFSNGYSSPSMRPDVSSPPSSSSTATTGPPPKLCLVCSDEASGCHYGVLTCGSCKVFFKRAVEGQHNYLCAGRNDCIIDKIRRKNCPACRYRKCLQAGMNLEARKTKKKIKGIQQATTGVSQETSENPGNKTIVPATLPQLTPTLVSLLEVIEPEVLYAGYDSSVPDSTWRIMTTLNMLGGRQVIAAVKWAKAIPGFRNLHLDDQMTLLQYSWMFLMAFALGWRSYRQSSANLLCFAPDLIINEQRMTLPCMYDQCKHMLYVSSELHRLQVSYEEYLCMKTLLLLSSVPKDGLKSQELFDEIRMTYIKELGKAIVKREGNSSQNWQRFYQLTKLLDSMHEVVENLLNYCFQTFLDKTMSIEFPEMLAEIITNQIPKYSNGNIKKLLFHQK

Turning to `CCCCCCCCNC(C)C(O)c1ccc(SC(C)C)cc1` (stereo not drawn), the compound was classed as inactive in [1] and in assay [3]. The Potency result in assay [2], in [4], in assay [5], in assay [6], in assay [7] and in assay [8] was “inactive” in each case.
On to `Cc1cc(O)c(Cl)c(C)c1Cl`, for which the outcome in [1] and in assay [3] was inactive. The Potency entry in [2], in [4], in assay [5], in assay [6], in assay [7] and in assay [8] was “inactive” throughout. Moreover, the Potency result in assay [9] was “inactive”.
`CCCCN(CCCC)C(=O)N(CCCC)CCCC`: the call in [1] and in assay [3] was inactive. The Potency entry in assay [2], in assay [4], in assay [5], in [6], in assay [7] and in [8] was “inactive” in each case. Also, the Potency result in [9] was “inactive”.
For `CC(C)C(C)(C)C(C)(C)C(C)(C)S`, the result in [1] and in [3] was inactive. Further, the Potency entry in assay [2], in assay [4], in assay [5], in assay [6], in assay [7] and in assay [8] was “inactive” in each case.
As for `CC(C)c1ccc2c(c1)CC[C@H]1[C@](C)(CN)CCC[C@]21C`, the compound was called inactive in assay [1] and in assay [3]. The Potency result in assay [2], in assay [4], in assay [5], in [6], in assay [7] and in assay [8] was “inactive” each time.
As for `NNC(=O)c1cccc(C(=O)NN)c1`, the result in assay [1] and in [3] was inactive. In addition, the Potency result in assay [2], in assay [4], in assay [5], in [6], in assay [7] and in assay [8] was “inactive” in each case. Also, the Potency entry in [9] was “inactive”.
With `CCOC(=O)c1nc(C(Cl)(Cl)Cl)n(-c2ccc(Cl)cc2Cl)n1`, the call in assay [1] and in assay [3] was inactive. Further, the Potency result in assay [2], in assay [4], in assay [5], in assay [6], in assay [7] and in assay [8] was “inactive” each time.
In the case of `CCCCCCC[N+](CC)(CC)CCCCc1ccc(Cl)cc1`, the fluorescence, % of fluorescein in [1] is 0.0325% [at 18.6 µM]. The fluorescence, % of fluorescent control was -0.0966% [at 18.6 µM] in assay [2], -0.544% [at 18.6 µM] in assay [4], -0.0851% [at 18.6 µM] in [6] and -0.0972% [at 18.6 µM] in assay [8]. Besides, in [3], the activity change was -0.0177% [at 18.6 µM]. The fluorescence, % of Rose Bengal in assay [5] was -0.101% [at 18.6 µM]. For the same compound, the fluorescence, % of fluorescein control in [7] was 0.172% [at 18.6 µM]. Also, the Potency entry in assay [9] was “inactive”.
Turning to `CCCCCCCCCCn1cc[n+](CCCCCCCCCC)c1C`, the compound was called inactive in assay [1] and in [3]. In addition, the Potency entry in assay [2], in assay [4], in [5], in assay [6], in [7] and in assay [8] was “inactive” each time.
`O=C(O)c1c(Cl)cccc1Cl`: the outcome in [1] and in assay [3] was inactive. Moreover, the Potency entry in assay [2], in [4], in [5], in assay [6], in assay [7] and in assay [8] was “inactive” in each case.
Take `O=S1(=O)CC(Cl)(Cl)C(Cl)(Cl)C1`: the call in [1] and in [3] was inactive. Besides, the Potency entry in [2], in [4], in assay [5], in assay [6], in assay [7] and in assay [8] was “inactive” each time.
Take `O=C1CCCCCN1SSN1CCCCCC1=O`: the compound was called inactive in assay [1] and in assay [3]. The Potency entry in assay [2], in assay [4], in assay [5], in [6], in [7] and in assay [8] was “inactive” throughout.
Take `Oc1ccc(Cl)cc1Sc1cc(Cl)ccc1O`: the compound was classed as inactive in assay [1] and in [3]. The Potency result in [2], in [4], in assay [5], in assay [6], in [7] and in assay [8] was “inactive” each time.
With `Oc1c(Cl)cc(Cl)c2cccnc12`, the outcome in assay [1] and in [3] was inactive. In addition, the Potency entry in [2], in assay [4], in assay [5], in [6], in assay [7] and in [8] was “inactive” each time.
Take `Cc1cccc2c1cc1ccc3cccc4ccc2c1c34`: the compound was classed as inactive in [1] and in assay [3]. Besides, the Potency result in assay [2], in assay [4], in assay [5], in assay [6], in assay [7] and in assay [8] was “inactive” in each case. Moreover, the Potency in [9] was 5.01 µM [fluorescent] (active).
Take `O=CC=C(c1ccccc1)c1ccccc1`: the outcome in assay [1] and in [3] was inactive. Further, the Potency entry in assay [2], in assay [4], in [5], in [6], in [7] and in assay [8] was “inactive” in each case.
Take `CSc1ccc(C(=O)c2[nH]c(=O)[nH]c2C)cc1`: the call in [1] and in assay [3] was inactive. The Potency result in assay [2], in [4], in assay [5], in assay [6], in assay [7] and in [8] was “inactive” in each case.
In the case of `Cc1cc(O)c2ccccc2c1O`, the compound was called inactive in assay [1] and in [3]. The Potency entry in [2], in assay [4], in assay [5], in assay [6], in [7] and in [8] was “inactive” in each case.
Regarding `c1ccc(CSCc2ccccc2)cc1`, the result in [1] and in assay [3] was inactive. In addition, the Potency entry in assay [2], in assay [4], in assay [5], in [6], in [7] and in assay [8] was “inactive” each time. Moreover, the Potency entry in [9] is “inactive”.
